Sm TGR inh: inhibitors of Schistosoma mansoni thioredoxin glutathione reductase; Potency, µM (highest dose often 114 µM), for inactives: at the top dose activity change, negative = inhibition, hits mostly inhibitors; purified TGR, DTNB reduction, TNB absorbance 405 nm; hit rate 3% among 360,000; Q962Y6; further: nearly all actives have a fitted effect of over 60% in size
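TGR 20 nM + NADPH 100 uM (dispensed conc.), cpd preinc 15 min RT; start with NADPH (500 uM addition) then DTNB (15 mM addition). Kinetic TNB absorbance, 405 nm filter. Four-parameter Hill fit across titration.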
Giardia FBPA inh-1: Giardia lamblia aldolase inhibition; A8B2U2; AID 2451; Potency, µM (highest dose often 59.6 µM), without a hit: top-dose activity, negative = inhibition, usual class: inhibitors; purified Giardia FBPA; hit rate 0.71% among 290,000; further: nearly all actives have a fitted effect of over 55% in size
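40 nM FBPA preincubated 10 min at RT with compound (up to 57.5 uM final), then substrate plus GAPDH/TPI/NAD/arsenate coupling and diaphorase/resazurin added. Fluorescence read after 20 min at RT, 525/598 nm.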
RE007 growth inh: less growth of the S. pombe RE007 Vpr strain; Potency, µM (highest dose often 92.2 µM), inactives show at the highest dose activity change, negative = less growth, actives largely listed as inhibitors; hit rate 0.21% among 360,000; S. pombe RE007 Vpr strain, BacTiter-Glo ATP luminescence, 24 h; AID 651644; active means well fitted falling curve with a large enough effect; inconclusive means small, poorly fitted or top-dose-only effect; inactive means no such curve, though single readings can be large or run the other way; further: nearly all actives have a fitted effect of over 50% in size
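Fission yeast RE007 carrying one integrated HIV-1 vpr copy, seeded at OD 0.01 in PMG+AL medium with 23 nL pinned compound. Grown 24 h at 30 degrees; viability read by BacTiter-Glo luminescence after 5 min.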
AmpC no deterg: blocks E. coli AmpC beta-lactamase in detergent-free assay; P00811; AmpC nitrocefin hydrolysis, absorbance 480 nm, 0.0001% Triton; Potency, µM (doses to about 57.1 µM), for the others: at the top dose activity change, negative = inhibition, most hits filed as inhibitors; hit rate 0.52% among 330,000;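 further: plate controls were no compound for no effect and no enzyme for full effect; nearly all actives have a fitted effect of over 20% in size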
Target sequence (P00811 whole entry, looked up): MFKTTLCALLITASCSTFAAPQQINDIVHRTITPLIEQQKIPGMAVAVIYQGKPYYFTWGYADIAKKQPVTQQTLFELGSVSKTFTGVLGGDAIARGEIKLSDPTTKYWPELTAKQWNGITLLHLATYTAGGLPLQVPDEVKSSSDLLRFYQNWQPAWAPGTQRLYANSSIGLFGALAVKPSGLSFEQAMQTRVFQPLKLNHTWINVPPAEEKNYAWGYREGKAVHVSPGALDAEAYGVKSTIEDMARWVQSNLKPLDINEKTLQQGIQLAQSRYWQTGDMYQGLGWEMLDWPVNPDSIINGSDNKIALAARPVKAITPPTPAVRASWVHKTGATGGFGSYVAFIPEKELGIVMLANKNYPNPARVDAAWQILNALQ
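20 mM phosphate pH 7.0 + 0.01% (detergent screen) or 0.0001% Triton X-100; 5.3 nM AmpC reagent; cpd preinc 15 min RT; nitrocefin (800 uM stock) to start; A480 q20 s × 4 min; Activity was normalised to no-enzyme and no-compound control wells.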
AmpC detergent: blocks E. coli AmpC beta-lactamase in detergent assay; P00811; AmpC hydrolysis of nitrocefin, absorbance 480 nm, 0.01% Triton; Potency, µM (series often up to 114 µM), for inactives: at the top dose activity change, negative = inhibition, usual class: inhibitors; hit rate 0.041% among 370,000;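 further: 0% = no-compound wells and -100% = no-enzyme wells; nearly all actives have a fitted effect of over 25% in size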
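AmpC (5.3 nM in the dispensed reagent) in 20 mM phosphate pH 7.0 with 0.01% (detergent screen) or 0.0001% Triton X-100 was preincubated with compounds for 15 min at room temperature. Nitrocefin was then added from an 800 uM solution, and hydrolysis was followed at 480 nm.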
Giardia growth: Giardia lamblia growth inhibition | shares compounds with Giardia FBPA inh-1 | Giardia lamblia trophozoite growth inhibition | Potency, µM (highest dose often 57.5 µM), for the others: at the highest dose activity change, negative = inhibition, usual class: inhibitors | hit rate 5% among 1,500;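 further: trophozoites exposed to compound for 48 h at 37 °C; nearly all actives have a fitted effect of over 70% in size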
Mammalian tox: mammalian cytotoxicity of Giardia aldolase inhibitor hits; AID 2786; hit rate 4% among 1,500; shares compounds with Giardia FBPA inh-1; mammalian cell viability counter-screen, qHTS; Potency, µM (highest dose often 57.5 µM), inactives show at the highest dose viability change, negative = toxicity, hits mostly inhibitors;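 further: Chinese hamster ovary cells used as mammalian cytotoxicity surrogate; viability measured as cellular ATP by luminescence; compound exposure lasted 48 h before reading; nearly all actives have a fitted effect of over 60% in size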
Giardia FBPA inh-2: confirmation of Giardia fructose-bisphosphate aldolase inhibitors; shares compounds with Giardia FBPA inh-1; purified Giardia aldolase enzyme activity, qHTS; Potency, µM (titrated, usually from 57.5 µM), inactives show at the top dose activity change, negative = inhibition, hits mostly inhibitors; hit rate 5% among 1,500; AID 2787; further: nearly all actives have a fitted effect of over 45% in size
Rabbit FBPA inh: selectivity test for Giardia aldolase inhibitors: rabbit aldolase; shares compounds with Giardia FBPA inh-1; Rabbit muscle FBPA enzyme inhibition, selectivity counter-screen; Potency, µM (series often up to 57.5 µM), for inactives: top-dose activity, negative = inhibition, hits mostly inhibitors; hit rate 4% among 1,500; further: nearly all actives have a fitted effect of over 60% in size
Target sequence (P00883 whole entry, looked up): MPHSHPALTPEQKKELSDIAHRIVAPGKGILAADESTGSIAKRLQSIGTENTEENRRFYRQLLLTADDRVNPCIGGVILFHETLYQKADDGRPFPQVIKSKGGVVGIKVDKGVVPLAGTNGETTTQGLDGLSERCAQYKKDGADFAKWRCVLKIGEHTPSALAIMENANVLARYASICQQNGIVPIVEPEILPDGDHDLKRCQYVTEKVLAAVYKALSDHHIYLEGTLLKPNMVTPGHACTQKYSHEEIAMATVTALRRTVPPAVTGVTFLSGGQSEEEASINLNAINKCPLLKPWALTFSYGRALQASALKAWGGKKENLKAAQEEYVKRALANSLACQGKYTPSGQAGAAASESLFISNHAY
GAPDH counter: GAPDH inhibition flagged for Giardia aldolase hits; Potency, µM (titrated, usually from 57.5 µM), for inactives: at the highest dose activity change, negative = inhibition, actives largely listed as inhibitors; shares compounds with Giardia FBPA inh-1; AID 2795; hit rate 6% among 1,500; GAPDH coupling enzyme counterscreen, biochemical, qHTS; further: nearly all actives have a fitted effect of over 55% in size
Starred values were filed as active, the others as inactive; ? = inconclusive; · = no result given; ! = repeats disagree; [ ] = dose if it differs, or a comment. Sampled rows, rich in hits. Any-hit rate of the full collection: about 3.4%. Unless noted, the call rests on the fitted dose curve; in most records, active means well fitted curve in the direction sought with a large enough effect; inconclusive means small, poorly fitted or top-dose-only effect, or another doubt; inactive means no such curve, though single readings can be large; an effect the other way counts as inactive or inconclusive. Unless noted, on the % scale 0 is the no-effect control and ±100 the full control effect; potency means the concentration at half of the fitted maximal effect.

SMILES	Sm TGR inh	Giardia FBPA inh-1	RE007 growth inh	AmpC no deterg	AmpC detergent	Giardia growth	Mammalian tox	Giardia FBPA inh-2	Rabbit FBPA inh	GAPDH counter
O=[N+]([O-])c1ccccc1C1Nc2cccc3cccc(c23)N1	0%	?	-11%	-30%	4%	10µM*	-19%	?	-25%	?
NC(=S)c1cn(C2OC(CO)C(O)C2O)c2ncnc(N)c12 (centres undefined)	0%	14µM*	5%	-27%	-11%	-2%	?	12%	16%	-3%
O=[N+]([O-])c1ccccc1/C=C/CN1CCSCC1	?	16µM*	3%	-15%	?	?	19%	-1%	13%	-4%
CC(=O)N[C@@H](Cc1ccc(O)cc1)C(=O)N[C@H](C(=O)N[C@@H](C)C(=O)N[C@H](C=O)CC(=O)O)C(C)C	·	3%	·	·	·	·	·	·	·	·
CN(C1=C(NC(=O)c2ccccc2)C(=O)c2ccccc2C1=O)C1CCS(=O)(=O)C1 (centres undefined)	?	0.63µM*	-18%	-40%	-12%	25µM*	40µM*	?	?	6.3µM*
COc1ccccc1/C=C/C=N/NC(=O)c1ccco1	-31%	-19%	-4%	-28%	5%	·	·	·	·	·
O=C(CCN1CCN(CCO)CC1)N1c2ccccc2Sc2ccc(C(F)(F)F)cc21	-14%	7.9µM*	-3%	197%	?	-14%	2%	-3%	0%	2%
Cc1snnc1C(=O)NC(=S)Nc1ccccc1	8.9µM*	13µM*	-12%	-17%	-4%	26%	10%	4%	16%	2%
Cc1ccc(NC(=O)NC2CCCCC2)cc1Cl	-3%	0%	10%	-5%	-12%	·	·	·	·	·
O=c1cnnc(N/N=C/c2ccccn2)[nH]1	5%	0.79µM*	-18%	-12%	-1%	2%[38.3 µM]	?	4%	-5%	-16%
Fc1ccc(C2=NCCC(c3ccccc3)O2)cc1 (centres undefined)	·	-6%[89.2 µM]	·	·	·	·	·	·	·	·
CCOc1ccc2[nH]c(C)c(CN3CCCCCC3)c(=O)c2c1	0%	-4%	4%	0%	-9%	·	·	·	·	·
CCc1ccc(OCCn2ccnc2)cc1	-15%	25µM*	2%	-5%	-10%	?	-5%	6%	6%	7%
CCOCCCn1cnc2c([nH]c3cc(OC)ccc32)c1=O	7%	-1%	7%	-8%	5%	·	·	·	·	·
O=c1nc(N/N=C/c2ccccn2)cn[nH]1	30%	0.71µM*	15%	-16%	5%	-25%[38.3 µM]	?	8%	-9%	-6%
CN(C)c1ccc(/C=C2/C(=O)NC(=O)N(Cc3ccco3)C2=O)cc1	?	0%	4%	-15%	-12%	·	·	·	·	·
CN(C)C(=O)CNc1n[nH]c(=S)[nH]c1=O	4%	16µM*	-3%	-7%	10%	?	4%	3%	3%	7%
COc1ccc(-c2noc(N3CCC(C(=O)N(C)c4ccccc4C)CC3)n2)cc1	3%	-3%	6%	143%	?	·	·	·	·	·
CCOCCCn1c(=O)c2ccccc2n2c(=S)[nH]nc12	-4%	13µM*	1%	-16%	1%	28%	5%	9%	18%	10%
O=C(NCCc1ccccn1)c1cc(-c2cccc3ccccc23)nc2ccccc12	-6%	-1%	-10%	14%	-6%	·	·	·	·	·
CNC(=S)N/N=C/c1ccc(-c2cccc(C(=O)O)c2)o1	-33%	?	?	-26%	2%	·	·	·	·	·
Cn1cc(Br)c(C(=O)NC(=S)Nc2ccc(S(N)(=O)=O)cc2)n1	?	16µM*	-11%	-23%	-4%	-26%	10%	3%	9%	12%
Cc1cccc(OCCn2ccnc2)c1C	0%	22µM*	20%	-3%	-13%	10%	1%	-1%	5%	7%
COc1nc2ccccc2nc1N1CCN(C)CC1	-4%	2%	5%	5%	3%	·	·	·	·	·
COc1cc(NC(C)CCc2ccccc2)cc(OC)c1OC (centres undefined)	0%	13µM*	-6%	-23%	-10%	-10%[10.4 µM]	-25%	?	?	?
SMILES	Sm TGR inh	Giardia FBPA inh-1	RE007 growth inh	AmpC no deterg	AmpC detergent	Giardia growth	Mammalian tox	Giardia FBPA inh-2	Rabbit FBPA inh	GAPDH counter
O=C1/C(=C/c2ccco2)SC(=S)N1c1cccnc1	14µM*	8.9µM*	?	-36%	-4%	?	-5%	-14%	-1%	-3%
CN1CCN(CCC(=O)N2c3ccccc3Sc3ccc(Cl)cc32)CC1	15%	1%	-1%[3.69 µM]	68%	8%	·	·	·	·	·
COc1ccc(-n2c(C)cc(/C=N/Nc3nnc(C)n3N)c2C)cc1	?	6.3µM*	-2%	44%	?	9%[10.4 µM]	10%	20µM*	?	?
O=C(CN1CCCCC1)Nc1cccc(Oc2ccccc2)c1	-6%	0%	-9%	30%	-6%	·	·	·	·	·
COc1ccccc1-n1c(CNC(=O)c2ccco2)n[nH]c1=S	1%	11µM*	-6%	-12%	4%	52%	9%	2%	1%	13%
Oc1ccc(Cl)cc1C=NN1CCCCCC1	·	·	-1%	·	·	·	·	·	·	·
COc1ccc(OC)c(NC(=O)COC(=O)c2ccc(OC)c(S(=O)(=O)N3CCCC3)c2)c1	5%	·	-23%	27%	2%	·	·	·	·	·
O=C(O)c1ncn(Cc2ccc(Br)cc2)c1C(=O)O	-9%	14µM*	5%	-12%	1%	-20%	1%	21%	22%	25%
Cc1cc(NC(=O)c2ccc(F)cc2F)n(-c2nc3ccccc3[nH]2)n1	4%	-7%	-1%	-3%	-1%	·	·	·	·	·
CC(=O)SC1CC(=O)N(c2ccc(C(C)(C)C)cc2)C1=O (centres undefined)	?	-2%	0%	6%	-7%	·	·	·	·	·

Screening data from PubChem.
